Compound activity from PubChem BioAssay.
beta cell repl: inducers of MIN6 beta-cell proliferation, primary screen, ATP luminescence, uHTS; 330,000 tested, 0.29% active; MIN6 cells proliferation, ATPlite luminescence, 48 h; cells starved in 0.2% serum; 100% = growth in 10% serum; proliferation, % at 10 µM;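 active means compounds whose signal lies at least 3.5 SD above the mean of all wells on their plate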;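 further: 0% = DMSO-treated cells in low-serum medium and 100% = 10% serum control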
MOR-DOR inv ag: inverse agonists of MOR-DOR heterodimerization, primary screen, cell-based, luminescence; cell-based MOR-DOR heterodimer luminescence, inverse agonism; inhibition, % at 9.3 µM; 340,000 tested, 0.21% active; in the data active means inhibition above about 22%, passing the limit was not always enough;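 further: 0% = cells with DMSO and 100% = wells without cells with DMSO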
MOR-DOR ag: agonists of OPRM1-OPRD1 heterodimerization, primary screen, cell-based, luminescence; cells; activation, % at 9.3 µM; 340,000 tested, 0.3% active; AID 504326, 2011; in the data active means activation above about 18%;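 further: 0% = vehicle-treated cells and 100% = reference agonist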
HTR5A inv ctr: HTR5A inverse agonists in luminescence cell assay, primary screen, counter-screen for OPRM1-OPRD1 heterodimer inverse agonist project, full-deck HTS; HTR5A cell line, inverse agonism; inhibition, % at 9.3 µM; 340,000 tested, 0.083% active; in the data active means inhibition mostly above about 23%, no sharp cut-off; inactive means mostly below about 18%;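 further: 0% = cells with DMSO and 100% = no-cell wells with DMSO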
Target sequence (P47898 whole entry, looked up): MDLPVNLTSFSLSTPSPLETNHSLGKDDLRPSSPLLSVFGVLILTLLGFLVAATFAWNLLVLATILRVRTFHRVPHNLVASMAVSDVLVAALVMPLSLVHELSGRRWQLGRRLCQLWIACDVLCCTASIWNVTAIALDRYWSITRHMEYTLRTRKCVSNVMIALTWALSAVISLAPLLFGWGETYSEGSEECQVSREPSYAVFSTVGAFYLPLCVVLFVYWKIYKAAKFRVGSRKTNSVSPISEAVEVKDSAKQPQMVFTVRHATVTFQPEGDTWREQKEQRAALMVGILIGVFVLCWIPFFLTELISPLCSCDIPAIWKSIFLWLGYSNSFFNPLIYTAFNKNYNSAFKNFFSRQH
V-ATPase pHluor: regulators of yeast V-ATPase proton pumping, primary screen, pHLuorin cytosolic pH fluorescence; S. cerevisiae; response, % at 10 µM; 350,000 tested, 0.37% active; AID 504577, 2011; in the data active means response mostly above about 7.3%, no sharp cut-off; inactive means mostly below about 5.4%; further: actives read high
HTR5A ag ctr: HTR5A agonists in luminescence cell assay, primary screen, counter-screen for OPRM1-OPRD1 heterodimer agonist project, full-deck HTS; 5-hydroxytryptamine receptor 5A (Homo sapiens), P47898; activation, % at 9.3 µM; cell-based; 340,000 tested, 0.61% active; in the data active means activation mostly above about 9.5%, no sharp cut-off; inactive means mostly below about 7.6%;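 further: 0% = cells with vehicle only and 100% = reference agonist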
* hit, by the source's call. Rows were chosen to be rich in hits. Some 1.7% of all compounds tested hit in one or more screens of this group.

`COc1ccc(O)c(/C=N/c2nc3ccccc3n2C)c1` gave beta cell repl 1, MOR-DOR inv ag -11, MOR-DOR ag 2, HTR5A inv ctr -5, V-ATPase pHluor 12* and HTR5A ag ctr 9.
Screening COc1ccc2cc3cc(C(=O)NCC4COc5ccccc5O4)oc3nc2c1 (stereo not drawn) returned beta cell repl 0, MOR-DOR inv ag -37, MOR-DOR ag 7, HTR5A inv ctr -48, V-ATPase pHluor 0 and HTR5A ag ctr 13*.
For O=C(COC(=O)c1cc(S(=O)(=O)NCc2ccccc2)ccc1O)NCc1ccccc1 the results were beta cell repl 0, MOR-DOR inv ag 8, MOR-DOR ag -2, HTR5A inv ctr -20, V-ATPase pHluor 3 and HTR5A ag ctr 6.
Screening C[C@H](CO)N1C[C@H](C)[C@@H](CN(C)S(=O)(=O)c2ccc(F)cc2)Oc2ccc(NC(=O)c3ccncc3)cc2C1=O returned beta cell repl 0, MOR-DOR inv ag 14, MOR-DOR ag -2, HTR5A inv ctr 4, V-ATPase pHluor -3 and HTR5A ag ctr 9.5*.
`Cc1c(CC(=O)N2CCN(C(=O)C3COc4ccccc4O3)CC2)c(=O)oc2c(C)c(O)ccc12` (stereo not drawn) gave beta cell repl -6, MOR-DOR inv ag 34*, MOR-DOR ag -7, HTR5A inv ctr 13, V-ATPase pHluor 0 and HTR5A ag ctr -3.
For NC(N)=N/N=C/c1ccccc1 the results were beta cell repl 2, MOR-DOR inv ag 13, MOR-DOR ag -2, HTR5A inv ctr 20, V-ATPase pHluor 4 and HTR5A ag ctr 3.
Cc1ccc(S(=O)(=O)N2CCN(C(=O)c3ccc4nc[nH]c4c3)CC2)cc1 was read as beta cell repl 0, MOR-DOR inv ag 3, MOR-DOR ag 0, HTR5A inv ctr 3, V-ATPase pHluor 15* and HTR5A ag ctr 4.
O=C(CNC(=O)c1ccccc1)OC(C(=O)O)c1ccc(F)cc1 (stereo not drawn) was read as V-ATPase pHluor 1.
`CCOC(=O)C1CCN(C(=O)COC(=O)c2c(C)c(CC)nc3ccccc23)CC1` gave beta cell repl 4, MOR-DOR inv ag 12, MOR-DOR ag -3, HTR5A inv ctr -15, V-ATPase pHluor 1 and HTR5A ag ctr 6.
Screening CC(C)(C=O)C1=CC(=O)c2ccccc2C1=O returned MOR-DOR inv ag -18, MOR-DOR ag 3, HTR5A inv ctr 18, V-ATPase pHluor 16* and HTR5A ag ctr -7.
For O=C(NCCC1CCCCN1S(=O)(=O)c1cccs1)C(=O)NCc1ccccc1 (stereo not drawn) the results were beta cell repl -1, MOR-DOR inv ag 12, MOR-DOR ag -2, HTR5A inv ctr -1, V-ATPase pHluor 1 and HTR5A ag ctr 0.
COc1ccc(-c2[nH]ncc2-c2ccc(Cl)cc2)c(O)c1 was read as beta cell repl 1, MOR-DOR inv ag -83, MOR-DOR ag 15, HTR5A inv ctr -4, V-ATPase pHluor 6 and HTR5A ag ctr 1.
`CCN1CCN(C(CNS(=O)(=O)c2ccc(Br)cc2)c2cccnc2)CC1` (stereo not drawn) gave beta cell repl 1, MOR-DOR inv ag 14, MOR-DOR ag -3, HTR5A inv ctr 8, V-ATPase pHluor 3 and HTR5A ag ctr 12*.
`Cc1ccc(Cl)cc1N1CCN(C(=O)c2noc(C)c2[N+](=O)[O-])CC1` gave beta cell repl -4, MOR-DOR inv ag -75, MOR-DOR ag 15, HTR5A inv ctr -37, V-ATPase pHluor 0 and HTR5A ag ctr 10*.
O=C(NNS(=O)(=O)c1ccc(F)cc1)c1ccccc1F was read as beta cell repl 0, MOR-DOR inv ag 14, MOR-DOR ag -3, HTR5A inv ctr -45, V-ATPase pHluor -2 and HTR5A ag ctr 12*.
`CCCCCCCCCCOC(=O)Cn1c(COc2cccc(C)c2)[n+](C)c2ccccc21` gave beta cell repl -4, MOR-DOR inv ag -36, MOR-DOR ag 7, HTR5A inv ctr -47, V-ATPase pHluor -5 and HTR5A ag ctr 13*.
CC1(C)CC(=O)c2cc3c(N)c(C(=O)NCc4ccccc4)sc3nc2C1 was read as beta cell repl -3, MOR-DOR inv ag -3, MOR-DOR ag 1, HTR5A inv ctr -39, V-ATPase pHluor 2 and HTR5A ag ctr 11*.
`COc1cccc(NC(=O)c2cc(-c3ccccn3)nc3ccccc23)c1` gave beta cell repl -2, MOR-DOR inv ag 0, MOR-DOR ag 0, HTR5A inv ctr -24, V-ATPase pHluor 5 and HTR5A ag ctr 3.
Screening Cc1ccc(NS(=O)(=O)c2ccc(Br)s2)cc1S(=O)(=O)N1CCOCC1 returned beta cell repl -3, MOR-DOR inv ag 7, MOR-DOR ag -1, HTR5A inv ctr -26, V-ATPase pHluor -3 and HTR5A ag ctr -2.
Screening CN(C)c1ccc(/C=C2\SC(=S)N(Nc3ncc(C(F)(F)F)cc3Cl)C2=O)cc1 returned beta cell repl -2, MOR-DOR inv ag 18, MOR-DOR ag -4, HTR5A inv ctr -10, V-ATPase pHluor 1 and HTR5A ag ctr 3.
CC1(C)CC(=O)C=C(c2n[nH]nc2C2=CCCCC2)C1 was read as V-ATPase pHluor 0.
COc1cccc(NCc2cc(=O)oc3cc(-c4ccccc4)c(O)cc23)c1 was read as beta cell repl -2, MOR-DOR inv ag 2, MOR-DOR ag 0, HTR5A inv ctr 1, V-ATPase pHluor 21* and HTR5A ag ctr -4.
Screening CCOC(=O)C1(Cc2ccccc2)CCN(Cc2cn(CC(=O)OC)c3ccccc23)CC1 returned beta cell repl 0, MOR-DOR inv ag 0, MOR-DOR ag 0, HTR5A inv ctr 20, V-ATPase pHluor -2 and HTR5A ag ctr -3.
Screening Cc1cc(-n2c(SCC(=O)NCCC3=CCCCC3)nc3n[nH]c(C)c3c2=N)ccc1Cl returned beta cell repl -4, MOR-DOR inv ag -151, MOR-DOR ag 29*, HTR5A inv ctr -47, V-ATPase pHluor -4 and HTR5A ag ctr 31*.
Screening CC1CCc2nc3ccccc3c(C(=O)OCC(=O)N3CCc4ccccc43)c2C1 (stereo not drawn) returned beta cell repl 2, MOR-DOR inv ag -26, MOR-DOR ag 4, HTR5A inv ctr 9, V-ATPase pHluor 16* and HTR5A ag ctr -3.
`COC(=O)c1ccccc1OCCOCCOc1cccc2cccnc12` gave beta cell repl 0, MOR-DOR inv ag 9, MOR-DOR ag -2, HTR5A inv ctr -42, V-ATPase pHluor -3 and HTR5A ag ctr 11*.
